EP2 modulator: EP2 receptor modulators, cAMP readout, primary screen, cell-based, HTRF cAMP, PGE2 stimulation; EP2-expressing cells, cAMP HTRF FRET, PGE2 co-stimulation; 0.83% of 260,000 active; induction, % at 25 µM;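 active = compounds whose cAMP rise, as percent of the full-agonist control response, exceeds 60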;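 also: rat C6 glioma line stably carrying human EP2 under a CMV promoter; the protocol text gives 20 µM as final concentration; 100% = response of wells given 1 µM PGE2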
Target sequence (P43116 whole entry, looked up): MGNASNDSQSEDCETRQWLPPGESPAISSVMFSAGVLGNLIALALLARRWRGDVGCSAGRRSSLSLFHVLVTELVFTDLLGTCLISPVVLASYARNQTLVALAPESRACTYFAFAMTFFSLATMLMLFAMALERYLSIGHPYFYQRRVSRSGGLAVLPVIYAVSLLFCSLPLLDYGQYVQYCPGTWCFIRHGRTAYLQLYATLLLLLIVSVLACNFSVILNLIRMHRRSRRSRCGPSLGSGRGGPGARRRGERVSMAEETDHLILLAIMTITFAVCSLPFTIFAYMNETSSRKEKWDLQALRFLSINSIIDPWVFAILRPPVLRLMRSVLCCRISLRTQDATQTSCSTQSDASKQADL
S1P3 antag: S1P3 receptor antagonists, primary screen, cell-based; CHO S1P3 NFAT-BLA reporter, FRET fluorescence, antagonist mode; Sphingosine 1-phosphate receptor 3 (Homo sapiens), Q99500; 0.27% of 170,000 active; inhibition, % at 4.98 µM;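 active = inhibition above the plate cutoff, the mean inhibition of test wells on that plate plus 3 SD, cut at about 28% in these data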;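 also: cells challenged with S1P at its EC80 of 0.8 µM; blue over green emission ratio from cleaved BLA substrate after 4 h stimulation; 0% = S1P-stimulated wells and 100% = unstimulated DMSO-only wells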
Target sequence (Q99500 whole entry, looked up): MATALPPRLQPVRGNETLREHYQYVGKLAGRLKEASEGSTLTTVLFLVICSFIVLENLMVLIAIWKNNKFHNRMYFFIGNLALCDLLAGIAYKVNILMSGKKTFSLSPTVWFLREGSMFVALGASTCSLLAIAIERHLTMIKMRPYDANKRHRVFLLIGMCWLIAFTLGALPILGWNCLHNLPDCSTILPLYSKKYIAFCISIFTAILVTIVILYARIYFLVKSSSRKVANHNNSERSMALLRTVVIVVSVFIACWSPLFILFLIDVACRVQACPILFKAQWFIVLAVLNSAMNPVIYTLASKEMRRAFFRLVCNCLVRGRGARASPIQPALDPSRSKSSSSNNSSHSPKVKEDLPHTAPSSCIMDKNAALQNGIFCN
EP2 antag: human EP2 receptor antagonists, primary screen, TR-FRET cAMP, C6 glioma cells; 0.52% of 260,000 active; inhibition, % at 25 µM; Prostaglandin E2 receptor EP2 subtype (Homo sapiens), P43116; C6 glioma cells expressing human EP2; cells stimulated with saturating PGE2; AID 1422, 2008;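 active = percent inhibition above 40 after rounding to a whole number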;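 also: rat C6 glioma host cells with rolipram phosphodiesterase inhibitor present; the protocol text gives 20 µM as final concentration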
Cl transport mod: KCC2 cotransporter modulators, thallium flux, primary screen, cell-based, HEK293 KCC2, FluoZin-2 fluorescence, MLSMR; Solute carrier family 12 member 5 (Homo sapiens), Q9H2X9; KCC2 cells, thallium flux FluoZin-2 fluorescence; B-score of Tl+ flux slope (higher = more flux/activation; lower = inhibition) at 10 µM; 2.2% of 190,000 active; AID 1456, 2008;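 active = thallium flux slope and its plate-corrected score both differing from the plate sample mean at a set confidence after two filtering rounds, in either direction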;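 also: slope of fluorescence scaled to starting intensity during 10 to 20 s after thallium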
KCC2 sec1: KCC2 modulators in sodium-free buffer, confirmation, cell-based, HEK293 KCC2, thallium flux, secondary assay; 15% of 3,700 active; FluoZin2 fluorescence; active compounds read high; shares compounds with Cl transport mod; normalised thallium flux (F/F0 slope) at 10 µM; AID 1713, 2009;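 active = thallium flux slope above the same plate's solvent-only control mean plus 3 SD; inconclusive = the two replicate wells disagree; inactive = no significant difference from solvent-only control wells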
KCC2 bumet counter: thallium flux persisting under bumetanide in KCC2 cells, confirmation, counter-screen for KCC2 modulator project, cell-based, HEK293 KCC2, FluoZin2, secondary assay 3 | 49% of 3,700 active | AID 1714, 2009 | HEK293-KCC2 + bumetanide/ouabain; active compounds read high | normalized thallium flux at 10 µM | shares compounds with Cl transport mod;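 active = thallium entry rate above the same plate's blocked-transporter control wells by more than 3 SD; inconclusive = the two repeat wells disagree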;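 also: raw slope of fluorescence over initial fluorescence between 10 and 20 s after thallium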
KCC2 sec2: KCC2 modulators without ouabain present, confirmation, cell-based, HEK293 KCC2, thallium flux, FluoZin2, secondary assay 2. shares compounds with Cl transport mod. thallium flux FluoZin2 fluorescence; actives lie on both sides; F/F0 rise rate, 10–20 s post-thallium. normalized thallium flux at 10 µM. 23% of 3,700 active. AID 1715, 2009;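 active = thallium flux slope more than 3 SD above or below the plate's solvent-only control mean, mostly below; inconclusive = the two repeat wells disagreed; inactive = no significant shift from solvent-only controls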;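 also: raw slope with 0.1% DMSO as baseline and bumetanide as block control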
HEK counter1: thallium flux modulation in parental HEK cells, confirmation, counter-screen for KCC2 modulator project, cell-based, counterscreen 1. 46% of 3,700 active. HEK293 parental cells, thallium flux FluoZin2, ouabain; baseline-ratio fluorescence slope, 10–20 s after thallium. thallium flux rate (normalised fluorescence) at 10 µM. shares compounds with Cl transport mod;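 active = thallium flux rate significantly above the same plate's solvent-only control wells, beyond their mean plus 3 SD; inconclusive = the two replicate wells gave conflicting results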
KCC2 ouabain: KCC2 inhibitors and activators, ouabain retest, confirmation, HEK-KCC2 cells; shares compounds with Cl transport mod; 48% of 3,700 active; HEK293-KCC2, thallium flux FluoZin2 fluorescence; bidirectional: low = inhibitor, high = activator; raw Tl+ flux slope (below DMSO = inhibition, above = activation) at 10 µM;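 active = thallium flux slope beyond 3 SD from same-plate DMSO control mean in most replicates, usually higher, sometimes lower; inconclusive = repeat tests gave conflicting results; inactive = no significant difference from controls in most replicates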;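 also: slope of initial-normalized fluorescence between seconds 10 and 20 after thallium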
HEK293 Tl flux2: native HEK Tl+ uptake effects, second counter-screen – HEK cells, counterscreen 2, counter-screen for KCC2 modulator project, confirmation | thallium flux slope at 10 µM | HEK293 parental, thallium flux FluoZin-2 fluorescence slope | 33% of 3,700 active | shares compounds with Cl transport mod | AID 1718, 2009;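 active = thallium flux slope above the same plate's solvent-control mean plus 3 SD in both duplicate wells; inconclusive = duplicate wells that disagreed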;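 also: run without ouabain in cells lacking the KCC2 cotransporter; slope of fluorescence scaled to its starting value between 10 and 20 s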
* hit, by the source's call; ? = inconclusive; · = no result given. Rows were chosen to be rich in hits. Some 3.1% of all compounds tested hit in one or more screens of this group.

SMILES	EP2 modulator	S1P3 antag	EP2 antag	Cl transport mod	KCC2 sec1	KCC2 bumet counter	KCC2 sec2	HEK counter1	KCC2 ouabain	HEK293 Tl flux2
COC(=O)CN1C(=O)C2(C(C#N)=C(N)Oc3n[nH]c(-c4cccs4)c32)c2ccccc21 (configuration not stated)	1	·	9	0.05	·	·	·	·	·	·
CC/C(C)=C1/C(=O)NN(c2ccc(I)cc2)C1=O	-30	·	15	·	·	·	·	·	·	·
CCCCCCCCC(=O)NNC(=O)c1c(O)c2ccccc2n(CC)c1=O	-9	7	10	9.5*	0.0056	0.022*	0.036	0.019*	0.03*	0.019*
COc1ccccc1NC(=S)N=Nc1c(O)[nH]c2ccc(Br)cc12	-5	-16	12	9.1*	0.0071	0.01*	0.037	0.014*	?	0.017*
O=C(Nc1cccc2ccccc12)c1ccc(NC(=O)c2cccs2)cc1	-30	·	8	·	·	·	·	·	·	·
O=C(NCc1ccc(F)cc1)C1CCN(C(=O)NCc2ccccc2)CC1	29	6	11	0.78	·	·	·	·	·	·
COc1ccc(C(=O)N/N=C(\c2ccccc2)c2ccccn2)cc1	22	-1	6	-0.0045	·	·	·	·	·	·
O=C(NC(=O)c1ccncc1)NC(c1ccccc1)c1ccccc1	20	·	23	-4.8*	0.0076	0.007	0.029	?	0.02	0.0097
COCCNC(=O)C(c1ccc(O)cc1)N(C(=O)CCC(=O)Nc1nccs1)c1cccc(C)c1 (configuration not stated)	10	8	6	1.1	·	·	·	·	·	·
Oc1cccc2ccc(/C=C/c3cccs3)nc12	-20	·	8	15*	0.0096	0.019*	0.032	0.013*	?	0.011
COc1cc(/C=C2\SC(=S)N(NS(=O)(=O)c3ccccc3)C2=O)ccc1O	10	5	16	-3.2	·	·	·	·	·	·
CCOC(=O)c1c(NC(=O)COC(=O)Cn2cnc3ccccc32)sc(C)c1C	-9	1	22	-0.79	·	·	·	·	·	·
Cc1ccc(NC(=S)NC(=O)c2ccc(Cl)cc2Cl)nc1	-42	·	14	·	·	·	·	·	·	·
N[C@@H](CCC(=O)N[C@H](CSN=O)C(=O)NCC(=O)O)C(=O)O	10	·	17	·	·	·	·	·	·	·
Brc1cccc(-c2nnc(SCc3nc4ccccc4[nH]3)o2)c1	-29	-5	·	20*	0.0075	0.0054	0.032	0.0077	0.019	0.01
C=CCNc1oc(Cc2cccc3ccccc23)nc1C#N	6	34	5	-4.6*	0.006	0.0048	0.023*	0.0069	?	0.0096
O=C(c1cc(COc2ccc(F)cc2Cl)on1)N1CCCC(OCc2cccnc2)C1 (configuration not stated)	-38	1	3	·	0.0067	0.0052	0.028	0.0071	0.014*	?
CCC(c1nnnn1CC1CCCO1)N(Cc1cc2cc(C)ccc2[nH]c1=O)CC1CCCO1 (configuration not stated)	24	·	13	·	·	·	·	·	·	·
CCCC(=O)N(Cc1ccc(Cl)cc1)Cc1nc2ccccc2c(=O)[nH]1	-16	·	16	·	·	·	·	·	·	·
Cc1cc2ccccn2c1C(=O)c1nc(N2CCOCC2)ncc1Cl	-17	·	3	-3.8*	0.0073	?	0.026*	0.0074	0.017*	0.0098
Cc1ccc(C)c(N2CCN(C(=O)CCCn3c(=S)[nH]c4cc5c(cc4c3=O)OCO5)CC2)c1	-21	·	12	3.4*	0.0058	0.016*	0.03	0.01*	?	0.012
O=c1[nH]ncc2c3ccccc3n(Cc3ccc(F)cc3)c12	28	7	13	·	·	·	·	·	·	·
CC(=O)c1c(NC(=O)c2ccccc2)[nH]c(-c2ccccc2)nc1=S	22	-5	3	36*	?	0.052*	0.062*	0.052*	0.052*	0.054*
CCOc1ccc(N(CCCCO)C(=S)NC(=O)c2ccc(C)c(Br)c2)cc1	-2	7	1	13*	0.0076	0.049*	0.044*	0.029*	0.046*	0.033*
COc1ccc(/C=C/C(=O)NC(=S)NNC(=O)c2cc(OC)c(OC)c(OC)c2)cc1	-33	-24	10	4.5*	0.0094	?	0.032	0.0042	0.021	0.01
SMILES	EP2 modulator	S1P3 antag	EP2 antag	Cl transport mod	KCC2 sec1	KCC2 bumet counter	KCC2 sec2	HEK counter1	KCC2 ouabain	HEK293 Tl flux2
COc1ccccc1OCc1nnc(SCC(=O)N(C)C)o1	0	·	9	·	·	·	·	·	·	·
CCOC(=O)Cn1nc(CC)n2c(cc3ccsc32)c1=O	11	·	·	·	·	·	·	·	·	·
C/C(=C\C(=O)c1ccncc1)Nc1ccccc1O	-13	-87	13	19*	0.015*	0.024*	0.032	0.011*	0.029	0.011*
Cc1ccc(-c2n[nH]c(=O)c3ccccc23)cc1S(=O)(=O)NCCN1CCOCC1	18	·	6	0.32	0.009	0.0087*	0.032	0.0088*	0.023	?
CC(C)Cn1c(SCC(=O)NC(=O)Nc2ccc3c(c2)OCCO3)nc2ccccc2c1=O	3	9	3	17*	0.014*	0.044*	0.034	?	0.039*	?
C=CCc1cccc2cc(C(=O)NNC(=O)c3ccncc3)c(=O)oc12	10	-1	7	4.8*	0.0058	0.0043	0.029	0.0076	0.018	0.01
Cc1cccc(C)c1Nc1nnc(SCC(=O)c2ccc3c(c2)NC(=O)CO3)s1	-56	-2	9	-3.8*	0.0073	0.0063	0.028	0.0069	0.019*	0.01

Screening results deposited in PubChem BioAssay by several laboratories.
